GRP78 ERSR act = ER stress response induction in glioma; hit rate 0.02% among 420,000; U87-MG GRP78 promoter luciferase reporter, 16 h; Potency, µM, hits mostly activators; also: series mostly up to about 76 µM; nearly all actives have a fitted effect of over 35% in size
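ERSR induction read as luciferase luminescence (Bright-Glo, 10 min at room temperature) in stably transfected human U87-MG glioma cells exposed to compounds for 16 h, using GRP78 as sensor.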
TDP43 rescue = inhibitors of TDP-43 toxicity in yeast; TDP-43 expressing yeast growth rescue, BacTiter-Glo, 24 h; Potency, µM (highest dose often 46.1 µM), most hits filed as activators; hit rate 1.8% among 410,000; AID 652104; also: nearly all actives have a fitted effect of over 50% in size
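Yeast cells expressing TDP-43 under galactose induction are exposed to compounds for 24 hr at 30 deg C. BacTiter-Glo luminescence measures growth, so protective compounds score as activators.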
aSyn rescue = alpha-synuclein toxicity inhibition in yeast; Yeast expressing alpha-synuclein, growth rescue, BacTiter-Glo, 24 h; Potency, µM (highest dose often 46.1 µM), usual class: activators; hit rate 0.14% among 370,000; AID 652106; also: nearly all actives have a fitted effect of over 65% in size
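Rescue of yeast growth: cells expressing toxic alpha-synuclein, induced in galactose at OD600 0.02, incubated with compound 24 h at 30 C. ATP luminescence quantified growth; inhibitors of toxicity appear as activators.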
MBNL1 CUG block = blocks human MBNL1 binding to CUG repeat RNA; TR-FRET MBNL1-His/biotin-(CUG)12 binding, 665/545 ratio; hit rate 0.036% among 280,000; Potency, µM (top dose mostly 57.5 µM), hits mostly inhibitors; Q9NR56; active = well fitted inhibition curve with a large enough effect in the signal ratio, with a control signal flat, not every such curve was filed as active; inconclusive = small, poorly fitted or top-dose-only effect, or effect the other way, or a change in a side signal; inactive = no such curve, though single readings can be large or run the other way; the % refers to the signal ratio
Target sequence (Q9NR56 whole entry, looked up): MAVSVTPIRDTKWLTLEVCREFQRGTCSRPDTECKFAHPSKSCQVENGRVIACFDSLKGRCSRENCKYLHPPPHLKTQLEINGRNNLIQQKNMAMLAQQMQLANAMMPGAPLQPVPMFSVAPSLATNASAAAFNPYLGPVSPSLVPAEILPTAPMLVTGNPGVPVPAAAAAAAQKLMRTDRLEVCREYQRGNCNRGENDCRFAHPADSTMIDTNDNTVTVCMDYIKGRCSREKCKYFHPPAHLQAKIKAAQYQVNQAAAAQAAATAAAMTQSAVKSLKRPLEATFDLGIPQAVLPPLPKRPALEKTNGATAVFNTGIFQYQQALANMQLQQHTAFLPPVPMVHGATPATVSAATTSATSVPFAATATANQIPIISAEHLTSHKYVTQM
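Ratiometric TR-FRET (665 over 545 nm, excitation 340 nm) tracks disruption of MBNL1-His/biotin-(CUG)12 complex after 60 min at room temperature, with compounds at 92 nM to 58 uM final.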
Abeta rescue = compounds reversing amyloid beta toxicity in yeast | yeast expressing A-beta42, growth rescue, OD600, 48 h; response scale: 0% DMSO, 100% iron-clioquinol control | Potency, µM (doses to about 46.1 µM), usual class: activators | hit rate 0.063% among 410,000; also: nearly all actives have a fitted effect of over 55% in size
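Yeast A-beta toxicity model in growth medium with pinned compounds, 48 h at 30 C; growth read as absorbance at 600 nm. Normalized to FeCl3/clioquinol equimolar mix (positive) and DMSO (negative).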
FUS suppressor = suppressors of FUS proteinopathy in yeast; S. cerevisiae FUS-expressing, growth rescue, OD600, 24 h; Potency, µM (highest dose often 76.6 µM), usual class: activators; hit rate 0.24% among 390,000; AID 1347120; also: nearly all actives have a fitted effect of over 55% in size
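FUS-expressing yeast, raffinose-pregrown, induced in 2% galactose minimal medium at OD 0.005; compounds in a dilution series, 24hr at 30C. Growth restoration read as absorbance at 600 nm. CP55940 positive control, DMSO negative.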
Numbers stand for hits; [ ] = another dose, or the depositor's remark. This is a sample that favours compounds with a hit; in the whole collection about 2% have one here. Unless noted, calls follow the shape of the dose curve; as a rule, active = well fitted curve in the direction sought with a large enough effect; inconclusive = small, poorly fitted or top-dose-only effect, or another doubt; inactive = no such curve, though single readings can be large; an effect the other way counts as inactive or inconclusive.

What do the screens show for `CCCC(=O)NC(=S)Nc1cccc(NC(=O)c2ccccc2Cl)c1`?
GRP78 ERSR act: inactive; TDP43 rescue: 11µM; aSyn rescue: inactive; Abeta rescue: inactive; FUS suppressor: inactive

Results for COc1ccc(C)cc1NC(=O)CSc1ccc(-c2ccco2)nn1 ?
GRP78 ERSR act: inactive; TDP43 rescue: 18µM; aSyn rescue: inactive; MBNL1 CUG block: inactive; Abeta rescue: inactive; FUS suppressor: inactive

Results for Cc1cccc(Nc2ncnc3c2cnn3C)c1 ?
GRP78 ERSR act: inactive; TDP43 rescue: inconclusive; aSyn rescue: inactive; MBNL1 CUG block: inactive; Abeta rescue: inactive; FUS suppressor: inactive

Results for CCN(C(=O)COC(=O)c1c(C)nn(-c2ccccc2)c1C)C1CCS(=O)(=O)C1 (configuration not stated) ?
GRP78 ERSR act: inactive; TDP43 rescue: inactive[9.22 µM]; aSyn rescue: inactive; MBNL1 CUG block: inactive; Abeta rescue: inactive; FUS suppressor: inactive

Results for c1ccc(-c2nn3c(C4CCCCC4)nnc3s2)nc1 ?
GRP78 ERSR act: inactive; TDP43 rescue: inactive; aSyn rescue: inactive; MBNL1 CUG block: inactive; Abeta rescue: inactive; FUS suppressor: inactive

What do the screens show for `Cc1c(C(=O)NCC(C)(C)N2CCOCC2)cnn1-c1ncc2c(n1)-c1ccccc1CC2`?
GRP78 ERSR act: inactive

How did Cc1nc(N2CCCC2)c2c(C(=O)N3CCN(c4cccc(C)c4C)CC3)c(C)oc2n1 do in these assays?
GRP78 ERSR act: inactive; TDP43 rescue: inconclusive; Abeta rescue: inactive; FUS suppressor: inactive

What do the screens show for `COC(=O)c1ccc(OCC2c3cc(OC)c(OC)cc3CCN2C(C)=O)cc1` (configuration not stated)?
GRP78 ERSR act: inactive; TDP43 rescue: inactive; aSyn rescue: inactive; Abeta rescue: inactive; FUS suppressor: inactive

What do the screens show for `Nc1ccccc1Sc1ccccc1[N+](=O)[O-]`?
GRP78 ERSR act: inactive; TDP43 rescue: 18µM; aSyn rescue: inactive; MBNL1 CUG block: inconclusive; Abeta rescue: inactive

How did Oc1ccccc1-c1cc(-c2ccco2)[nH]n1 do in these assays?
GRP78 ERSR act: inconclusive; TDP43 rescue: inactive; aSyn rescue: inactive; MBNL1 CUG block: inactive; Abeta rescue: inactive; FUS suppressor: inactive

What do the screens show for `Cc1cc(NC(=O)c2ccc(Br)cc2)nc(C)n1`?
GRP78 ERSR act: inactive; TDP43 rescue: 16µM; aSyn rescue: inactive; MBNL1 CUG block: inactive; Abeta rescue: inactive; FUS suppressor: inactive

Results for Cc1ccc(NC(=O)CSc2nnc(-c3cc(-c4ccc(Cl)cc4)n[nH]3)n2N)cc1 ?
FUS suppressor: inactive

What do the screens show for `CCc1ccc(OCC(=O)NCc2ccco2)c(Br)c1`?
GRP78 ERSR act: inactive; TDP43 rescue: 13µM; aSyn rescue: inactive; MBNL1 CUG block: inactive; Abeta rescue: inactive; FUS suppressor: inactive

What do the screens show for `c1ccc(-c2csc3ncnc(N4CCc5ccccc5C4)c23)cc1`?
GRP78 ERSR act: inactive; TDP43 rescue: 11µM; aSyn rescue: inactive; MBNL1 CUG block: inactive; Abeta rescue: inactive

Results for Clc1ccc(N2CCN(c3ccnc(Cl)n3)CC2)cc1 ?
GRP78 ERSR act: inactive; TDP43 rescue: 18µM; aSyn rescue: inconclusive; Abeta rescue: inactive; FUS suppressor: inactive

Results for CN1CCN(CCCNC(=O)c2cc3c(-c4ccc(Cl)cc4)nn(C)c3s2)CC1 ?
GRP78 ERSR act: inactive; TDP43 rescue: inactive; aSyn rescue: inactive; MBNL1 CUG block: inactive; Abeta rescue: inactive; FUS suppressor: inactive

How did CCCCCCC(=O)N1C/C=C\C(c2ccc(OC)cc2)N(Cc2ccc(F)cc2)C(=O)C1 (configuration not stated) do in these assays?
GRP78 ERSR act: inactive; TDP43 rescue: 28.2µM; aSyn rescue: inactive; MBNL1 CUG block: inactive; Abeta rescue: inactive; FUS suppressor: inconclusive

Results for Cc1ccc(Cl)cc1N1CCN(C(=O)c2ccc(CS(=O)(=O)c3ccc(Br)cc3)o2)CC1 ?
GRP78 ERSR act: inactive; TDP43 rescue: inactive; Abeta rescue: inactive; FUS suppressor: 22µM

Results for CCOC(=O)C1CCCN(C(=O)c2cc3c(Cl)nc4ccccc4c3s2)C1 (configuration not stated) ?
GRP78 ERSR act: inactive; TDP43 rescue: inconclusive; Abeta rescue: inactive; FUS suppressor: inconclusive

Results for O=C1CCC2(CCC(c3ccccc3)CC2)N1CCO (configuration not stated) ?
FUS suppressor: inactive

What do the screens show for `Cc1cc(C)nc(N2CCN(C(=O)CSc3nc4ccccc4nc3N3CC(C)OC(C)C3)CC2)n1` (configuration not stated)?
FUS suppressor: inactive

What do the screens show for `CCC(=O)NC(=S)Nc1cccc(NC(=O)c2ccccc2Cl)c1`?
GRP78 ERSR act: inactive; TDP43 rescue: 14µM; aSyn rescue: inactive; MBNL1 CUG block: inactive; Abeta rescue: inactive; FUS suppressor: inactive

How did CCC1CN(CCNC(=O)C(C)(C)O)Cc2cc(OC)ccc2O1 (configuration not stated) do in these assays?
GRP78 ERSR act: inactive

How did Cc1ccccc1-c1nc2scc(CCNC(=O)c3ccco3)n2n1 do in these assays?
GRP78 ERSR act: inactive; TDP43 rescue: 18µM; Abeta rescue: inactive; FUS suppressor: inactive

Results for CCCCCCCCN1C(=O)[C@H](CC(=O)N2CCN(C(=O)C3CC3)CC2)C[C@@]2(C(=O)OC)CC(C)(C)CC=C12 ?
TDP43 rescue: inactive; aSyn rescue: inactive; Abeta rescue: inactive; FUS suppressor: 16µM

How did Clc1cccc(-c2nc3ccc(Br)cn3c2Cc2ccccc2)c1 do in these assays?
GRP78 ERSR act: inactive; TDP43 rescue: inconclusive; aSyn rescue: inactive; Abeta rescue: inactive; FUS suppressor: inactive

Results for COc1ccc(-c2nc(CSCC(=O)N3CCN(c4cccc(C)c4C)CC3)c(C)o2)cc1OC ?
GRP78 ERSR act: inactive; TDP43 rescue: inconclusive; Abeta rescue: inactive; FUS suppressor: 25µM

Results for O=C(/C=C/c1cccc(Cl)c1)Nn1c(-c2cccs2)nc2ccccc2c1=O ?
GRP78 ERSR act: inactive; TDP43 rescue: 10µM; aSyn rescue: inactive; Abeta rescue: inactive; FUS suppressor: inactive

Results for O=C(c1cccs1)N1CCN(c2nnc(-c3ccccc3)c3ccccc23)CC1 ?
GRP78 ERSR act: inactive; TDP43 rescue: 18µM; aSyn rescue: inactive; MBNL1 CUG block: inactive; Abeta rescue: inactive; FUS suppressor: inactive

Results for CCC(C)(C)n1nnnc1C(c1cc2ccc(OC)cc2[nH]c1=O)N1CCCCC1 (configuration not stated) ?
GRP78 ERSR act: inactive; TDP43 rescue: inactive; aSyn rescue: inactive; MBNL1 CUG block: inactive; Abeta rescue: inactive; FUS suppressor: inactive

Results for COc1cc([N+](=O)[O-])cc(/C=N/NC(=O)C(C)Nc2ccccc2C)c1O (configuration not stated) ?
GRP78 ERSR act: inactive; TDP43 rescue: 20µM; aSyn rescue: inactive; MBNL1 CUG block: inconclusive; Abeta rescue: inactive

What do the screens show for `Cc1ccc2cccc(NC(=O)c3cccc4c(Cl)cccc34)c2n1`?
GRP78 ERSR act: inactive; TDP43 rescue: inactive; aSyn rescue: inactive; Abeta rescue: inactive; FUS suppressor: inactive

What do the screens show for `COc1cc2c(NC3CCN(C(C)C)CC3)nc(N3CCCN(C)CC3)nc2cc1OCCCN(C)C`?
GRP78 ERSR act: inactive; aSyn rescue: inactive

Screens: PubChem, National Center for Advancing Translational Sciences (NCATS)
